The values that follow come from PubChem BioAssay AID602358 (National Center for Advancing Translational Sciences (NCATS), 2012).

Results filed as inconclusive are left out. The source made the active and inactive calls. The call rests on the fitted dose curve; in most records, active means well fitted inhibition curve with a large enough effect; inconclusive means small, poorly fitted or top-dose-only effect; inactive means flat fitted curve, though single readings scatter.

Luciferin 4-monooxygenase (Photinus pyralis), sequence (P08659 whole entry, looked up): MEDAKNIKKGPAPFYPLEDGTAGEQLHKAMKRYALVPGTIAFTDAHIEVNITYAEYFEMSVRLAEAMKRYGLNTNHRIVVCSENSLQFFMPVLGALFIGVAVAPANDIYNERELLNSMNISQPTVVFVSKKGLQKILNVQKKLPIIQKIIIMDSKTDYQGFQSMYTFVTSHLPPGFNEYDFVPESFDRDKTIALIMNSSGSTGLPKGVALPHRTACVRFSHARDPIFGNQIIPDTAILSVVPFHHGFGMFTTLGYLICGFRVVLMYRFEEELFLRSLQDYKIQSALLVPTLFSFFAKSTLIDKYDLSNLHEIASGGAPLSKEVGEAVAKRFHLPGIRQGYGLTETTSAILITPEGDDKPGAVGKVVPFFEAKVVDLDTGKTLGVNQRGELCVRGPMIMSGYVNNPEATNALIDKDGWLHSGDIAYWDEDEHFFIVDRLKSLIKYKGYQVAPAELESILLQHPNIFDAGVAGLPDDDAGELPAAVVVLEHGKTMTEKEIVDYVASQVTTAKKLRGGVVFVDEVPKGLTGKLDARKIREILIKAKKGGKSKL

This test addresses Luciferin 4-monooxygenase (Photinus pyralis) (UniProt P08659). Put plainly: FLuc inhibitory activity for the follow-up compounds in a biochemical assay with Km concentrations of substrate and 500microM CoASH. Conditions: purified FLuc, Km substrates + 500 uM CoASH, luminescence; series mostly up to 57.5 µM. An excerpt:
NCGC Assay Overview: Firefly (Photinus pyralis) luciferase is one of the most commonly used transcriptional reporters. It is considered one of the more dynamically responsive reporters - that is, responsive to changes in reporter transcription - as it requires no post-translational modifications and is enzymatically active directly after protein synthesis (Wood, 1998). With no endogenous expression in mammalian cells and without the requirement of external excitation, it offers very little background signal, thus generally providing excellent signal to background for most assays. Previous profiling work to determine the prevalence of compounds that affect FLuc enzymatic activity (PubChem AID 411) identified that ~3% of the MLSMR library (then at ~72K) inhibited FLuc. […] Of the compounds identified in this profile that inhibited FLuc, 151 compounds were selected for further analysis, in an effort to better understand their mode of inhibiting FLuc. The assay described here was to determine the activity of the compounds in an FLuc assay that contained KM concentrations of substrates and 500uM CoASH.
NCGC Assay Protocol Summary: Reagents: 50mM Tris acetate, pH 7.5; 10mM Mg acetate; 10uM D-luciferin (Sigma #L9504); 10uM ATP; 0.01% Tween-20; 0.05% BSA; 10nM P. pyralis luciferase (Sigma #L9506); 500 uM CoASH Control compounds used were two known firefly luciferase inhibitors (3-(5-(3-chlorophenyl)-1,2,4-oxadiazol-3-yl)benzoic acid and 5-(2-fluorophenyl)-3-phenyl-1,2,4-oxadiazole), and DMSO. Three microliters containing firefly luciferase substrates in buffer (final concentrations: 50mM Tris acetate, pH 7.5, 10mM Mg acetate, 0.01% Tween-20, 0.05% BSA, 10uM D-luciferin, 10uM ATP, and 500 uM CoASH) are dispensed into each well of a Greiner white, solid-bottom 1536-well format plate using a flying reagent dispenser (FRD). These assay plates were then treated with 23nL of compound or DMSO using a Kalypsys pin tool, which allows for delivery of a 12-point intraplate titration of each compound to the assay plate (quantitative HTS), with a final compound concentrations ranging from approximately ~60uM to 0.3nM. One microliter of firefly luciferase in 500mM Tris-acetate buffer was then delivered by FRD to each well for a final enzyme concentration of 10nM. Luciferase activity was then measured using a ViewLux CCD imager (PerkinElmer), with an average exposure time of 2-30 seconds (2X binning, medium/high gain).
For `Cc1ccc2sc(-c3ccc(N)cc3)nc2c1`, the Potency is 0.0411 µM (active). Turning to `Cc1c(NS(C)(=O)=O)cccc1-c1nc2ccccc2s1`, the Potency is 3.66 µM (active). The result for `Cc1ccc(S(=O)(=O)N2CCN(C(=O)c3ccccc3-c3nc4ccccc4s3)CC2)c(C)c1` reads “inactive”. As for `O=C(Nc1ccccc1C(=O)Nc1ccccc1C(=O)O)c1ccccc1`, the figure is 10.3 µM (active); as for `CCc1noc(C)c1C(=O)Nc1nc2ccc(OC)cc2s1`, 13 µM (active); as for `Cc1ccc(C(=O)Nc2cccc(C(=O)O)c2)cc1`, 3.66 µM (active). On to `O=C(O)c1cccc(NC(=O)c2ccccc2NC(=O)c2ccccc2F)c1`, for which the Potency is 18.3 µM (active). The result for `O=C(O)c1ccc(NC(=O)c2ccccc2NC(=O)c2ccccc2Br)cc1` reads 16.3 µM (active); that for `COc1ccc(-c2cccc(C(=O)Nc3cccc(C(=O)O)c3)c2)cc1`, 13 µM (active). Regarding `CCOc1ccc(C(=O)Nc2ccccc2C(=O)O)cc1`, the Potency is 0.41 µM (active).

In the case of `COc1c(C)cccc1C(=O)Nc1ccc(-c2nc3ccccc3s2)c(Cl)c1`, the Potency entry was “inactive”. As for `Nc1ccc2nc(-c3ccccc3)sc2c1`, the figure is 0.058 µM (active); as for `CCOc1ccc2nc(NC(=O)c3ccccc3)sc2c1`, 0.206 µM (active). The result for `O=C(Nc1ccc(-c2nc3ccccc3s2)cc1)C1=COCCO1` reads 0.0259 µM (active). The result for `O=C(Nc1cccc(-c2nc3ccccc3s2)c1)C1=COCCO1` reads 7.3 µM (active); that for `CCOc1ccc2nc(NC(=O)Cc3cccs3)sc2c1`, 5.8 µM (active). On to `NC(=O)Cc1ccc2sc(-c3ccccc3)nc2c1`, for which the Potency is 1.63 µM (active). As for `CC(C)C(=O)Nc1cccc(C(=O)Nc2ccccc2C(=O)O)c1`, the figure is 7.3 µM (active).

On to `O=C(Nc1cccc(-c2nc3ccccc3s2)c1)c1cc(-n2cnnc2)ccc1Cl`, for which the Potency was 3.66 µM (active). As for `COc1ccc(NS(=O)(=O)c2cccc(C(=O)Nc3ccccc3C(=O)O)c2)cc1`, the entry is “inactive”; as for `O=C(O)c1cccc(NC(=O)c2cccc(S(=O)(=O)Nc3cccc(F)c3)c2)c1`, “inactive”; as for `O=C(Nc1ccccc1C(=O)O)c1cccc(NC(=O)c2ccco2)c1`, 6.51 µM (active).

Regarding `COc1ccc2nc(NC(=O)c3ccc4ncsc4c3)sc2c1`, the Potency was 0.651 µM (active). In the case of `COc1ccc2nc(NC(=O)Cc3cccs3)sc2c1`, the Potency was 5.8 µM (active).

In the case of `O=C(O)c1ccc(NC(=O)c2ccccc2NC(=O)c2cccc(Br)c2)cc1`, the Potency was 7.3 µM (active). The result for `O=C(Nc1ccccc1C(=O)O)c1cccc(NC(=O)c2ccccc2Cl)c1` reads 14.6 µM (active). As for `Cc1ccc2nc(-c3ccc(NC(=O)CN4CCN(C(=O)c5ccco5)CC4)cc3)sc2c1`, the figure is 3.66 µM (active).

Turning to `COc1ccc(C(=O)Nc2ccccc2C(=O)N/N=C/c2ccc(O)c(OC)c2)cc1`, the Potency was 0.0037 µM (active). On to `CC(=O)Nc1cccc(C(=O)Nc2ccccc2C(=O)O)c1`, for which the Potency was 20.6 µM (active).

As for `O=C(O)c1cccc(NC(=O)c2ccc(Cl)c(S(=O)(=O)N3CCCCCC3)c2)c1`, the Potency is 2.91 µM (active).

On to `COc1ccc2nc(NC(=O)c3cnccn3)sc2c1`, for which the Potency is 0.919 µM (active). The result for `COc1ccc(-c2nc3ccccc3s2)cc1NC(=O)c1ccc(F)cc1` reads “inactive”; that for `Cc1c(NC(=O)c2cc(-n3cnnc3)ccc2Cl)cccc1-c1nc2ccccc2s1`, 0.231 µM (active); that for `CC(C)(C)C(=O)Nc1ccc(-c2nc3ccccc3s2)cc1`, 0.0103 µM (active). As for `O=C(Nc1ccccc1C(=O)O)c1cc(S(=O)(=O)Nc2ccccc2)ccc1Cl`, the entry is “inactive”; as for `CN(C)c1cccc(C(=O)Nc2ccc(-c3nc4ccccc4s3)cc2)c1`, 1.46 µM (active).

As to `Cc1cccc(C(=O)Nc2ccccc2C(=O)Nc2ccc(C(=O)O)cc2)c1`, the Potency was 5.8 µM (active). The result for `Nc1ccccc1C(=O)Nc1cccc(C(=O)O)c1` reads 18.3 µM (active); that for `COc1ccc(-c2nc3ccccc3s2)cc1O`, 0.0326 µM (active); that for `O=C(O)c1ccc(NC(=O)c2ccccc2NC(=O)c2ccccc2Cl)cc1`, 16.3 µM (active).
